The list is not random: actives were taken first. Their share in the collection is about 2.6%.
A3G deaminase: blocks human APOBEC3G single-stranded DNA deamination. Q9HC16. recombinant A3G, ssDNA deamination FAM/TAMRA fluorescence. inhibition, % at 20 µM. hit rate 0.28% among 330,000. AID 493012;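 active means inhibition of at least 40% at 20 µM, with no more than 30% in the related APOBEC3A deaminase screen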;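 further: plate controls were DMSO wells with A3G for no effect and wells lacking A3G enzyme for full effect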
Target sequence (Q9HC16 whole entry, looked up): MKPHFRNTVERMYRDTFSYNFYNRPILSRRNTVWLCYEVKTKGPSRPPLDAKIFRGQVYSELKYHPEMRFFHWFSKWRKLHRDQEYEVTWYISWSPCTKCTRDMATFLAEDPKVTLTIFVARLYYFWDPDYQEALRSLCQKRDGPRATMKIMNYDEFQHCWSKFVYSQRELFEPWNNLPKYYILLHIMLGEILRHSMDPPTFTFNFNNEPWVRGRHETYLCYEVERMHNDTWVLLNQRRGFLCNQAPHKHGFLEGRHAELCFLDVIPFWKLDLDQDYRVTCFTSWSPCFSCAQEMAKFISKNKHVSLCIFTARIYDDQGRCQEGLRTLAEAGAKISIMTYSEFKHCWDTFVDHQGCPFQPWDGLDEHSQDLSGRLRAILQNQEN
PHOSPHO1 block: PHOSPHO1 (human) inhibition; hit rate 1.1% among 290,000; inhibition, % at 13.3 µM; recombinant PHOSPHO1, absorbance phosphatase assay; AID 1565; Q8TCT1; in the data active means inhibition above about 60%
Target sequence (Q8TCT1 whole entry, looked up): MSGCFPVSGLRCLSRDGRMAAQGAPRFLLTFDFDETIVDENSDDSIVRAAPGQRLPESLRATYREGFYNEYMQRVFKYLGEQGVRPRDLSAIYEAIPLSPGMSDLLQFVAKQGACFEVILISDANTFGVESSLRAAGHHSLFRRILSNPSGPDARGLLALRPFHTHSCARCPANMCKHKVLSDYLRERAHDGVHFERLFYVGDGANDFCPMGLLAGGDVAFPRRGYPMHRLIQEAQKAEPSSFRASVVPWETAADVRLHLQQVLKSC
PABP polyA inh: blocks human PABP binding to poly(A) RNA | P11940 | fluorescence polarization | calls only at 35 µM | hit rate 1% among 290,000;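 further: calls also rest on retests at 20 µM and on dose response follow-up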
eIF4H inh: inhibitors of RNA binding by human eIF4H; Q15056; eIF4H fluorescence polarization binding assay; inhibition, % at 35 µM; hit rate 0.94% among 290,000; AID 2012;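 further: calls also rest on retests at 20 µM and on dose response follow-up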
MLLE-PAM2 inh: blocks PAM2 peptide binding to the PABP1 MLLE domain; hit rate 0.36% among 360,000; P11940; GST-MLLE / FITC-PAM2 fluorescence polarization; inhibition, % at 20 µM; in the data active means inhibition above about 35%, passing the limit was not always enough;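 further: plate controls were DMSO wells with GST-MLLE for no effect and wells lacking GST-MLLE protein for full effect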
A3A deaminase: blocks human APOBEC3A ssDNA deamination; P31941; recombinant A3A, FAM/TAMRA ssDNA deamination fluorescence; inhibition, % at 20 µM; hit rate 0.41% among 330,000; AID 493011;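 active means at least 40% inhibition at 20 µM here, with at most 30% in a related deaminase screen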;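 further: plate controls were A3A with DMSO for no effect and wells lacking A3A enzyme for full effect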
Active calls of the source: *; i = inactive; u = inconclusive; x = no result given; + = active, no number. Unless noted, how the calls were made is not given here.

SMILES | A3G deaminase | PHOSPHO1 block | PABP polyA inh | eIF4H inh | MLLE-PAM2 inh | A3A deaminase
CC(NC(=S)Nc1ccccc1C(F)(F)F)C1CC2CCC1C2 (stereo not given) | -6.1 | 32.2 | i | -5.3 | 45.5* | 0.2
CC(C)CCNC(=O)C1CC(=O)N(CCc2ccccc2)C1 (stereo not given) | -6.2 | 29.9 | i | 3.0 | 17.8 | 0.4
Oc1c(C=Nc2cccc3cccnc23)sc2ccccc12 | -25.1 | 19.1 | + | 125.1* | x | -10.1
CC(=O)Nc1ccc(OCC(=O)Nc2ccc(Cl)c(S(=O)(=O)N3CCOCC3)c2)cc1 | -5.6 | x | x | x | -4.8 | -2.6
O=C(CSc1nc2ccc(S(=O)(=O)N3CCOCC3)cc2[nH]1)N1CCOCC1 | 20.4 | 67.0* | i | 3.6 | 25.7 | 2.3
O=C(c1cccc(Br)c1)N1CCN(S(=O)(=O)N2CCCCC2)CC1 | -0.5 | 42.2 | i | -2.9 | -1.1 | 0.3
Cc1ccc2c(CN3CCCc4ccccc43)cc(=O)oc2c1C | -0.3 | 49.5 | + | 34.2* | -24.9 | 1.3
Cc1onc(-c2ccccc2Cl)c1C(=O)NCc1ccco1 | 43.6 | 21.2 | + | 95.0* | -1.8 | 45.9
Cc1nc(NC(=O)CCN2C(=O)C3CC=CCC3C2=O)sc1C (stereo not given) | -4.3 | 61.0* | i | -0.1 | 9.4 | -4.3
CCC(C)n1c(=N)c(C#N)cc2c(=O)n3cccc(C)c3nc21 (stereo not given) | 0.9 | 44.9 | i | -1.2 | -0.9 | -1.5
O=C1C2C3C=CC(C3)C2C(=O)N1/N=C/c1ccc(-c2ccccc2[N+](=O)[O-])o1 (stereo not given) | 5.6 | -0.5 | i | 28.7 | 7.2 | 2.2
C[C@H](CO)NC(=O)c1nc[nH]c1C(=O)N[C@@H](C)c1ccccc1 | x | x | x | x | -6.8 | x
CN(Cc1ccccc1)S(=O)(=O)c1ccc(NC(=S)NC(=O)C(C)(C)C)cc1 | 9.1 | -2.0 | i | 1.5 | 36.2* | 1.0
CCC(=O)c1ccc(SC(=O)N(C)C)cc1O | -0.2 | 2.8 | i | 3.6 | 2.7 | 7.0
CCOC(=O)c1sc2nc(C)n(N)c(=O)c2c1C | -5.9 | 62.9* | i | 0.8 | -7.5 | -2.5
COC(=O)C1=C(C)NC(=O)/C1=C\c1cc(C)n(-c2cccc(C)c2)c1C | -5.5 | 38.2 | + | 120.9 | -6.5 | -3.2
C=CCn1nnnc1SCC(=O)Nc1ccc(C(=O)OC)cc1 | -0.8 | 22.6 | i | 60.2 | -14.7 | 3.3
CCOC(=O)CNC(=O)CSc1nnc(-c2ccco2)n1Cc1ccco1 | -9.0 | 91.7* | i | 8.4 | -78.8 | 0.3
Cc1ccn2c(=S)[nH]nc2c1 | x | x | x | x | 20.4 | x
Oc1ccccc1OCc1nc2ccccc2s1 | -9.7 | 38.9 | i | 1.0 | 3.2 | -1.6
COc1cc(NC(=O)c2cc3ccccc3cc2O)c(OC)cc1Cl | -6.1 | 14.9 | i | 10.0 | 8.7 | -2.8
CC1=C(C(=O)N(C)C)CC(CC(=O)NCCc2ccccn2)C(=O)N1Cc1ccc(C(C)(C)C)cc1 (stereo not given) | x | x | x | x | 13.1 | x
C=CCn1c(=O)/c(=C2/SC(C)=C(C)N2CC)s/c1=C1/C(=O)N(CC)C(=S)N1c1ccccc1 | -4.4 | 100.3* | i | -8.0 | -45.2 | 0.0
O=C1c2ccccc2-c2cccc(C(=O)N3CCN(C(=O)c4ccccc4)CC3)c21 | -9.7 | 60.0* | i | -0.9 | -0.1 | 1.5
Cc1cc(C)c2c(N)c(S(=O)c3ccc(C(C)(C)C)cc3)sc2n1 (stereo not given) | -9.5 | 106.0* | i | 0.2 | 29.2 | -4.4
SMILES | A3G deaminase | PHOSPHO1 block | PABP polyA inh | eIF4H inh | MLLE-PAM2 inh | A3A deaminase
c1ccc(CN2CCC(Nc3nc(-c4cccs4)nc4ccccc34)CC2)cc1 | -9.9 | -5.9 | i | 3.1 | 4.8 | 7.1
Cn1ccnc1SCC(=O)c1cc2ccccc2o1 | 6.8 | 91.4* | i | 27.4 | -69.2 | 0.5
O=c1[nH]c(=S)[nH]cc1Oc1ccc(Cl)cc1Cl | -6.1 | 18.5 | i | 9.9 | 45.9* | -3.3
CCC(=O)OCCNc1cc(Sc2nc3ccccc3s2)c2nonc2c1[N+](=O)[O-] | 11.6 | 88.1* | i | 38.9 | 52.4 | -2.4
CSc1ccccc1NC(=O)c1cccc(S(=O)(=O)N2CCN(C)CC2)c1 | -1.0 | 19.8 | i | 17.6 | 3.0 | -3.8
Oc1ccc(NCc2ccccc2OCc2ccccc2)cc1 | 11.2 | -8.6 | + | 87.8* | -7.8 | 5.7
COc1cccc(OCc2nnc(SCC(=O)NCc3ccco3)n2CCc2ccccc2)c1 | -1.3 | 61.8* | i | 12.5 | -109.8 | 1.7
C=CCn1c(=O)/c(=C2/Sc3ccccc3N2CC)s/c1=C1/C(=O)NN=C1C | 0.8 | -1.1 | i | u | x | 1.1
CCOC(=O)c1c(C)[nH]c(N=Nc2ccccc2C)c1C | 0.3 | 11.5 | i | -2.8 | -9.0 | -1.5
CN1CCN(C(=O)c2cc3c(c(-c4cccc(-c5cc6ccccc6o5)c4)n2)[C@H](CCO)N(S(=O)C(C)(C)C)C3)CC1 (stereo not given in full) | x | x | x | x | -15.3 | x
C/C(Cl)=C\Cn1c(O)c(N=NC(N)=S)c2cc(Br)ccc21 | -5.1 | 9.5 | i | 12.9 | 43.6* | 0.0
O=C(NN1CC(C(=O)OCc2ccc(Cl)cc2Cl)CC1=O)c1ccccc1 (stereo not given) | -0.4 | 61.0* | i | -5.9 | 12.9 | -2.4
Cc1ccc(CNC(=O)C2(C)CCN2C(=O)Cc2ccc(-c3ccccc3)cc2)cc1 (stereo not given) | x | x | x | x | -2.8 | x
O=C(COC(=O)c1c[nH]c(=O)[nH]c1=O)Nc1cccc([N+](=O)[O-])c1 | -7.6 | x | x | x | -7.4 | -4.8
Cc1cccc(N(C)S(=O)(=O)c2csc(C(N)=O)c2)c1 | -7.5 | 42.2 | i | -3.6 | 7.5 | -6.6
Cc1ccc(C(=O)N/C(=C\c2ccc(-c3ccccc3[N+](=O)[O-])o2)C(=O)NCCCN2CCOCC2)cc1 | -3.0 | -14.3 | + | 97.9* | 23.5 | -1.5
CC(C)(C)NC(=O)CSc1nccn1Cc1ccccc1 | -5.0 | 7.4 | + | 67.6* | -64.7 | 1.5
Cc1cccc(C(=O)NCCc2ccccc2)c1 | 1.1 | 39.9 | i | -1.9 | -0.2 | -0.3
CC(C)NC[C@@H](O)COc1cccc2ccccc12 | -5.6 | x | x | x | -14.9 | -1.0
CC(C(=O)Nc1ccccc1Oc1ccccc1)c1ccccc1 (stereo not given) | -4.7 | -13.6 | i | -6.6 | 4.0 | -0.7
COCCNC(=O)C1(C)CCCN(C(=O)c2c(F)ccc(C)c2F)C1 (stereo not given) | x | x | x | x | 17.6 | x
COc1ccc(/C=N/Nc2nnc(Cc3ccccc3)c(=O)[nH]2)cc1OC | -0.9 | 23.1 | + | u | 0.8 | -10.9
CCC(=O)c1ccc(NC(C)=O)cc1O | -1.6 | 42.1 | + | 76.9* | 2.8 | 0.9
O=C(Nc1ccccc1)C1=C[C@@H](C2CCCCC2)C[C@@H](OCc2ccc(CO)cc2)O1 | -6.8 | 51.7 | i | -1.2 | -1.6 | -1.0
Cc1c(NC(=S)NC(=O)c2cccc3ccccc23)cccc1C(=O)O | -2.1 | 36.4 | i | -9.6 | 43.9* | -3.0
CN(Cc1ccc(F)cc1)C(=O)CN1CCN(S(=O)(=O)c2ccc3c(c2)OCCCO3)CC1 | x | x | x | x | -31.1 | x

Source: PubChem BioAssay (Sanford-Burnham Center for Chemical Genomics)
